In PubChem BioAssay one finds inhibition data, which are given here for 16 molecules.

The target in assay [1] is Nuclear receptor coactivator 3 (Homo sapiens) (UniProt Q9Y6Q9). Description: NCOA3 GAL4-fusion reporter inhibition – cell-based, luminescence, quadruplicate, confirmation (AID 588792).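 Also: 0% = DMSO treated cells and 100% = gossypol at 36 µM.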 The settings on record: HEK293 GAL4-SRC3 luciferase reporter, at 3.6 µM, stronger effect = higher value.
Assay [2] deals with transactivating tegument protein VP16 (Human herpesvirus 1), Gal4-VP16 luciferase reporter. Description: repression of VP16-driven luciferase reporter – cell-based, luminescence, high throughput, counter-screen for SRC3 inhibitor project (AID 588794; in the data active = inhibition above about 30%). Conditions: mammalian cells, at 3.6 µM, stronger effect = higher value. (In general: A reporter such as luciferase makes a cellular process visible.)

For assay [3], the target named is Nuclear receptor coactivator 1 (Homo sapiens) (UniProt Q15788). Description: NCOA1 GAL4-fusion reporter inhibition – cell-based, luminescence, quadruplicate, confirmation (AID 588820;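 active = mean inhibition above 46.68%, the untreated control wells mean plus 3 SD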;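 also: 0% = DMSO wells and 100% = gossypol 36 µM treated wells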). The settings on record: HEK293 GAL4-SRC1 luciferase reporter, at 3.6 µM, stronger effect = higher value.
Sequence of Nuclear receptor coactivator 1 (Homo sapiens) (Q15788 whole entry, looked up, the tested form may be a part): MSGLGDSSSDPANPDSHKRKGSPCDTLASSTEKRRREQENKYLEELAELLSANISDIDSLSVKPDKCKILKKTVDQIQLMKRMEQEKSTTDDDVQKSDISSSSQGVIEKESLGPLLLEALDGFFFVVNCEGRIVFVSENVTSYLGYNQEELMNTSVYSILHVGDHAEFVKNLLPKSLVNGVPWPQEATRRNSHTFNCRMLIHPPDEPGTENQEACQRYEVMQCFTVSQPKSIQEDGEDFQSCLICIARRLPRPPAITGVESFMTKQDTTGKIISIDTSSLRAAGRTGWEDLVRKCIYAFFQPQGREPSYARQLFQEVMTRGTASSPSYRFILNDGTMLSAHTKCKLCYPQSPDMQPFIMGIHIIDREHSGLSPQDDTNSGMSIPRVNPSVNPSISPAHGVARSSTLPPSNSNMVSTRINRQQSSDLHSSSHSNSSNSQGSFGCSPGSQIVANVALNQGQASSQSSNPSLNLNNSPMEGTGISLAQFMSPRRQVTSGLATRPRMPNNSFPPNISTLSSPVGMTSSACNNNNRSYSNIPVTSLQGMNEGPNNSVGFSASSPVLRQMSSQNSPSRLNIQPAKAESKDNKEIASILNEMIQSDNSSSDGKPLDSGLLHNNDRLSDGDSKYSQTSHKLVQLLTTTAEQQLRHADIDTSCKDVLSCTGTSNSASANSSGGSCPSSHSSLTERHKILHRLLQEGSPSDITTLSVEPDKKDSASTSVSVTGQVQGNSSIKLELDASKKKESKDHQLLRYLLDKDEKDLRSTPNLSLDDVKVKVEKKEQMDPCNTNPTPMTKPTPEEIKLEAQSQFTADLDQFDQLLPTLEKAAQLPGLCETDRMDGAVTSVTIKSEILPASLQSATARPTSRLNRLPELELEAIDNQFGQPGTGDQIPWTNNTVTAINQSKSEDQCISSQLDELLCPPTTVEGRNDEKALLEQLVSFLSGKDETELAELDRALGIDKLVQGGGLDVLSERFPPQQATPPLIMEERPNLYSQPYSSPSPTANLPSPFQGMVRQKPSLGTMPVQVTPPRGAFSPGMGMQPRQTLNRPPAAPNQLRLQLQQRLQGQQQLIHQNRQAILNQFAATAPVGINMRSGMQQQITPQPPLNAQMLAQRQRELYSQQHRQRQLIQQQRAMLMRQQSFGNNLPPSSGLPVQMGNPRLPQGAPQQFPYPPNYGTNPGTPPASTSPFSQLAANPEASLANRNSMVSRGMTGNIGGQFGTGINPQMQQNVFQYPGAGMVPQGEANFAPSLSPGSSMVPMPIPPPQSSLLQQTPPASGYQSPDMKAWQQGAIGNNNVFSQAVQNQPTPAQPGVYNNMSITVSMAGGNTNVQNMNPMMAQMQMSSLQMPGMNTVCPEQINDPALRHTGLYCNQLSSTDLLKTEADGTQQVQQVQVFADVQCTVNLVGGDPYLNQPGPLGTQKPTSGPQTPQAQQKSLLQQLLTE
Assay [4] in a line: repression of VP16-driven luciferase reporter – cell-based, luminescence, high throughput, counter-screen for SRC1 inhibitor project (AID 588824; in the data active = inhibition above about 25%). Conditions: cell-based VP16 transactivation luciferase luminescence; at 3.6 µM; stronger effect = higher value.
The nature of assay [5]: StAR promoter reporter inhibitors, counter-screen for LRH-1 inverse agonist project, cell-based, luminescence, high throughput (AID 651611; in the data active = inhibition above about 28%). The settings on record: StAR promoter luciferase reporter counterscreen, at 3.6 µM, stronger effect = higher value. In general terms: The purpose of a counterscreen is to sort out artefacts and off-target activity.
The target in assay [6] is Nuclear receptor subfamily 5 group A member 2 (Homo sapiens) (UniProt O00482). Description: NR5A2 activity suppression in reporter cells – cell-based, luminescence, confirmation (AID 651613; in the data active = inhibition above about 42%;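 also: HEK293T cells co-transfected with LRH-1 and StAR promoter luciferase reporter; 0% = vehicle wells and 100% = parental cells lacking receptor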). Conditions: cell-based LRH-1 luciferase reporter, inverse agonism; at 3.6 µM; stronger effect = higher value.
Sequence of Nuclear receptor subfamily 5 group A member 2 (Homo sapiens) (O00482 whole entry, looked up): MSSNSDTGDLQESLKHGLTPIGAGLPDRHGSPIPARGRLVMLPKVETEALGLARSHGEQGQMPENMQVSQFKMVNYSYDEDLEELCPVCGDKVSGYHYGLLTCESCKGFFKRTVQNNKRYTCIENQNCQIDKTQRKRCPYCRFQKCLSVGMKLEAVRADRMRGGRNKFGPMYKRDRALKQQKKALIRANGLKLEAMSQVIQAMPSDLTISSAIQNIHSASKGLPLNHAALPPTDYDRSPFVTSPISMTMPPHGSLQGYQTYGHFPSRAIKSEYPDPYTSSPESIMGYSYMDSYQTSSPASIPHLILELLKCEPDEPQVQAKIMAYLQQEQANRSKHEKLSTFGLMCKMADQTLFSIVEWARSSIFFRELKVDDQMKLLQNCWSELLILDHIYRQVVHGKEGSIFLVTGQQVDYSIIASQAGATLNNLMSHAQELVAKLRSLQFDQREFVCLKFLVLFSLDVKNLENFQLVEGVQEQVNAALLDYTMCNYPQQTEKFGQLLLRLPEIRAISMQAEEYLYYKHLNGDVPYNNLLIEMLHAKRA
In assay [7] the target is Steroidogenic factor 1 (Homo sapiens) (UniProt Q13285). Briefly: inverse agonism at SF1 nuclear receptor – cell-based, luminescence, high throughput, counter-screen for LRH-1 inverse agonist project (AID 651614; in the data active = inhibition above about 44%;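 also: cells cotransfected with StAR promoter reporter and SF1 expression vector; 0% = vehicle on cells with receptor and 100% = vehicle on cells lacking receptor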). Conditions: cell-based SF1 luciferase reporter, at 3.6 µM, stronger effect = higher value.
Sequence of Steroidogenic factor 1 (Homo sapiens) (Q13285 whole entry, looked up, the tested form may be a part): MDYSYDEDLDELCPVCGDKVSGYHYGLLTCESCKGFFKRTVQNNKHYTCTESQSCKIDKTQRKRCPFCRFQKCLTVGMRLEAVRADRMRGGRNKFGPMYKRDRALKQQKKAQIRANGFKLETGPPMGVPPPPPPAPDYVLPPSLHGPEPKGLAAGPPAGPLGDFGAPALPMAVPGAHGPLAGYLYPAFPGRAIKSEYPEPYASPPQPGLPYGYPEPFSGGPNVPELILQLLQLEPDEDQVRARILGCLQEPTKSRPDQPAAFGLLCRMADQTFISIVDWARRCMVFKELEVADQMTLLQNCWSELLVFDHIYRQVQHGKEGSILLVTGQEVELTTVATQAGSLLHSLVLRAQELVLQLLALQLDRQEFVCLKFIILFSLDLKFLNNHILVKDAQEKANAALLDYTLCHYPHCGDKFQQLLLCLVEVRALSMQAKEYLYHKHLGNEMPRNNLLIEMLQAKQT
Assay [8] is described as follows: compounds suppressing VP16-driven luciferase signal – cell-based, luminescence, high throughput, counter-screen for LRH-1 inverse agonist project (AID 651615; in the data active = inhibition above about 33%). The settings on record: Gal4-VP16 luciferase reporter cells, at 3.6 µM, stronger effect = higher value.
In assay [9] the target is Photoreceptor-specific nuclear receptor (Homo sapiens) (UniProt Q9Y5X4). Briefly: retest of NR2E3-NCOR disrupting agonists – cell-based, luminescence, CHO-S two-hybrid, confirmation (AID 624378;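 active = average inhibition above a cutoff equal to the mean inhibition of all tested compounds plus one SD, cut at about 70% in these data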;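 also: 0% = DMSO in NR2E3 cells and 100% = DMSO in cells lacking NR2E3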). Conditions: CHO-S mammalian two-hybrid NR2E3-NCOR, luciferase luminescence; at 3.98 µM; stronger effect = higher value.
Sequence of Photoreceptor-specific nuclear receptor (Homo sapiens) (Q9Y5X4 whole entry, looked up): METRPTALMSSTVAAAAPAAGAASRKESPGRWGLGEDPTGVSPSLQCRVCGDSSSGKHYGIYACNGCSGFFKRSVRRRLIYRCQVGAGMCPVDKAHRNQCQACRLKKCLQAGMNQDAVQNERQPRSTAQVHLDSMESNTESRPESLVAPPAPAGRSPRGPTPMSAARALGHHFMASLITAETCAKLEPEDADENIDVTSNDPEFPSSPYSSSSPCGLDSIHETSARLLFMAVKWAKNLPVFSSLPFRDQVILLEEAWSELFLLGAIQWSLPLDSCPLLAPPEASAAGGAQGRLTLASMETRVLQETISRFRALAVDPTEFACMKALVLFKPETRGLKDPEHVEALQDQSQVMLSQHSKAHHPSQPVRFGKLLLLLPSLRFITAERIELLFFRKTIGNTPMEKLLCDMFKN
Assay [10] is described as follows: nonselective effects on VP16 transactivation – cell-based, luminescence, CHO-S, high throughput, counter-screen for NR2E3 agonist project, confirmation (AID 624379;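 active = mean inhibition above a cutoff equal to the average over all tested compounds plus one standard deviation, cut at about 70% in these data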;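 also: 0% = DMSO with VP16-transfected cells and 100% = DMSO with cells lacking VP16; higher means less reporter light so more repression of VP16 activity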). Conditions: CHO-S GAL4-VP16 luciferase reporter, at 3.98 µM, stronger effect = higher value.
For assay [11], the system named is transactivating tegument protein VP16 (Human herpesvirus 1). Description: compounds suppressing VP16-driven luciferase signal – cell-based, luminescence, single concentration, counter-screen for SRC2 inhibitor project (AID 652007; in the data active = inhibition above about 36%). The settings on record: cell-based VP16 transactivation luciferase reporter, at 8.9 µM, stronger effect = higher value.
In assay [12] the target is Nuclear receptor coactivator 2 (Homo sapiens) (UniProt Q15596). Briefly: inhibition of GAL4-SRC2 driven luciferase expression – cell-based, luminescence, HEK293, triplicate, confirmation (AID 652008;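 active = mean inhibition above 46.5%, the solvent-only control mean plus 3 SD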;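 also: 0% = DMSO-treated cells and 100% = Gossypol at 36 µM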). Conditions: HEK293 GAL4-SRC2 luciferase reporter, at 8.9 µM, stronger effect = higher value.
Assay [13] can be described thus: VP16-driven transactivation reporter suppression – cell-based, luminescence, HEK293, counter-screen for COUP-TFII antagonist project (AID 687007; in the data active = inhibition above about 13%). The settings on record: HEK293 Gal4-VP16 luciferase reporter, at 8.5 µM, stronger effect = higher value.
Assay [14] deals with COUP transcription factor 2 (Homo sapiens) (UniProt P24468). Briefly: retest of COUP-TFII reporter suppressors – cell-based, luciferase reporter, HEK293, triplicate, confirmation (AID 687008;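 active = mean inhibition over three repeats above a set limit taken from the earlier primary screen, cut at about 38% in these data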;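 also: 100% = cells given the luciferase reporter alone without the COUP-TF2 vector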). Conditions: HEK293 NGFI-A luciferase reporter, luminescence; at 8.5 µM; stronger effect = higher value.
Sequence of COUP transcription factor 2 (Homo sapiens) (P24468 whole entry, looked up): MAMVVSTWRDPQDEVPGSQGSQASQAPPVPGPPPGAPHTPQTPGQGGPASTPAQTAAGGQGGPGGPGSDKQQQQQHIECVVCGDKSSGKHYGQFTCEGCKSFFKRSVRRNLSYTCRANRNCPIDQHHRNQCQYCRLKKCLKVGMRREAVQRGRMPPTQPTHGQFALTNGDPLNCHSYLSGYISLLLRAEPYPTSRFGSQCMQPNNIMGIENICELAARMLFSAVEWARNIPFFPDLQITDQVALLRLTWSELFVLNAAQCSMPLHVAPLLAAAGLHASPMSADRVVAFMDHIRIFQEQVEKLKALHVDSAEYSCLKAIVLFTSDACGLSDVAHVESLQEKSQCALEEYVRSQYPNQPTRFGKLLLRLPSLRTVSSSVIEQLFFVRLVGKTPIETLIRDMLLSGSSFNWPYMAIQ

By inhibition is commonly meant the drop in the measured response relative to a control, in per cent.

Values without a mark were called inactive. This is one part of the list. Active and inactive are the calls of the source.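 The calls were made as follows, unless noted: active = mean inhibition over 43.08%, the solvent-only control mean plus 3 SD; inactive = the rest.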

Sequence of Nuclear receptor coactivator 3 (Homo sapiens) (Q9Y6Q9 whole entry, looked up, the tested form may be a part): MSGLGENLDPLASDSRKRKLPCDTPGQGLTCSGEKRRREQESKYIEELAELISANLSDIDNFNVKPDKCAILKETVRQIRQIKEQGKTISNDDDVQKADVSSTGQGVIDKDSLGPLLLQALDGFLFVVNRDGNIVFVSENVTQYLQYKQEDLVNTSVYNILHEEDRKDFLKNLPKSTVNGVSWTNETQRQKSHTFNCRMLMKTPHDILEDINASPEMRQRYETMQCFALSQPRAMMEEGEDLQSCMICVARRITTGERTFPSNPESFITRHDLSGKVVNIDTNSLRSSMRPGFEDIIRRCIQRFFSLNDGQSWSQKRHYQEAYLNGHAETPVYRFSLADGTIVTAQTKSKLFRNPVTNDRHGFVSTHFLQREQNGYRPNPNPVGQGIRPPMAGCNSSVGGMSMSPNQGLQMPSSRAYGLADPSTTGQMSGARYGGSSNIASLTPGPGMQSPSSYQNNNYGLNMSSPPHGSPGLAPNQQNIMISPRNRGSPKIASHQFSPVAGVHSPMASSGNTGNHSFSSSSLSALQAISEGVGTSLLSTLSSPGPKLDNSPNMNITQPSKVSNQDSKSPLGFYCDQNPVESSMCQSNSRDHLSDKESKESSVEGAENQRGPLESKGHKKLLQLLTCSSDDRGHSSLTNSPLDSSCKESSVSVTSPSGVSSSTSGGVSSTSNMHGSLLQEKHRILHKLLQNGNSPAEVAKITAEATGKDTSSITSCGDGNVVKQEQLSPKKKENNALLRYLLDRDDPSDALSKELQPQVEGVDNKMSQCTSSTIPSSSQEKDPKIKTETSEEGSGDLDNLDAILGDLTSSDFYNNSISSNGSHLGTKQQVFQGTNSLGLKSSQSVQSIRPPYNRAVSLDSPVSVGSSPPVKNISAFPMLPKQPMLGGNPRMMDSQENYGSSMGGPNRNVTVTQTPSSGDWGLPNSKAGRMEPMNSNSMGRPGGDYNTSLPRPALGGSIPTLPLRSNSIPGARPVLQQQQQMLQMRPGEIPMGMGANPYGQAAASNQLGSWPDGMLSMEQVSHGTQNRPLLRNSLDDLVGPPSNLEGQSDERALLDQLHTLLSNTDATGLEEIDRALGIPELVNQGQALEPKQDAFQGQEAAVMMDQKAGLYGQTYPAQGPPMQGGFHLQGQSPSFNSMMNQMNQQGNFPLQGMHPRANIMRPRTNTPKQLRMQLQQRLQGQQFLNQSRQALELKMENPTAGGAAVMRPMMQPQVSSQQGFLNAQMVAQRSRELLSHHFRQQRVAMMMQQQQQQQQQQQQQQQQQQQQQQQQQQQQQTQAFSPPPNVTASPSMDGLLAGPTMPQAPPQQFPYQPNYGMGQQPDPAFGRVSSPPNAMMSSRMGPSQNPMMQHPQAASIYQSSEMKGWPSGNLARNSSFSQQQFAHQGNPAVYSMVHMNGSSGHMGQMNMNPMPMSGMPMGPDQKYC

Take `CN1OC[C@@H]2CN[C@H](c3ccc(-c4cc5ccccc5o4)cc3)C[C@@H]21`: the inhibition in [1] was 83.3% (active); in [2], 76.8% (active); in assay [3], 68.6% (active); in [4], 68.7% (active); in assay [5] it was 78.3% (active); in assay [6], 62.2% (active). The inhibition in [7] was 79.8% (active); in assay [8] it was 65.2% (active).

Regarding `O=C(Nc1ccc([N+](=O)[O-])cc1)c1ccc(Cn2cc([N+](=O)[O-])cn2)cc1`, the inhibition in assay [1] was 43.1% (active); in assay [2], 58.7% (active); in assay [3], 29.1%; in assay [4], 56.1% (active); in assay [5], 52.3% (active); in assay [6], 77.3% (active). Moreover, the results for the inhibition in assay [7] and in assay [8] were 72.8% (active) and 74.4% (active), respectively.

Consider `CCC(=O)NC(c1ccc(Cl)cc1Cl)c1ccc2cccnc2c1O` (configuration not stated), for which the inhibition in [1] is 16.2%; in assay [2], 34.1% (active); in assay [3], 59.7% (active); in assay [4] it was 51.3% (active); in assay [5], 83.4% (active); in assay [6], 92.7% (active). For the same molecule, the inhibition is 87.2% (active) in assay [7] and 72.7% (active) in [8].

`N=C1C=CC(=C(c2ccc(N)cc2)c2ccc(N)cc2)C=C1`: the inhibition is 56.2% (active) in [1]; 60% (active) in assay [2]; 45.2% in assay [3]; 45.9% (active) in assay [4]; 54.9% (active) in assay [5]; 110% (active) in [6]. Also, the inhibition is 85.2% (active) in assay [7] and 88.5% (active) in assay [8].

As to `CCC1(OC(=O)CN(C)C)C(=O)OCc2c1cc1n(c2=O)Cc2cc3c(N)cccc3nc2-1` (configuration not stated), the inhibition in assay [1] was 89.8% (active); in assay [2], 65.3% (active); in assay [3], 62.3% (active); in assay [4], 54.6% (active); in [5] it was 83.5% (active); in [6], 103% (active). Also, the inhibition in [7] is 90.5% (active); in assay [8], 68.1% (active).

For `CC(C)(C)c1ccc(Oc2ccc(N)cc2)cc1`, the inhibition in [1] is 68.3% (active); in assay [2] it was 61.4% (active); in [3], 52.4% (active); in [4], 57.7% (active); in [9] it was 36.9%; in assay [10], 71.6% (active). Besides, the inhibition in [5] was 71.2% (active); in assay [6], 88.6% (active); in [7] it was 78.9% (active); in assay [8], 60.1% (active); in [11], 90.2% (active); in assay [12], 95.2% (active). The inhibition was 91.8% (active) in assay [13] and 101% (active) in assay [14].

For the molecule `Cn1c2c(c(=O)n(C)c1=O)C(C(F)(F)F)(C(F)(F)F)N=C(c1ccc(Cl)cc1)N2`, the inhibition in assay [1] is 77.8% (active); in assay [2], 85.7% (active); in assay [3], 42.6%; in [4] it was 83.9% (active); in [5] it was 80.6% (active); in assay [6], 104% (active). In addition, the inhibition in [7] is 93.6% (active); in assay [8], 86.7% (active).

Consider `O=[N+]([O-])c1cc(CN2CCN(c3ccccc3)CC2)c(O)c2ncccc12`, for which the inhibition in assay [1] was 48.3% (active); in assay [2], 56.4% (active); in assay [3] it was 9.05%; in [4], 50.8% (active); in [5], 59.3% (active); in [6], 90.1% (active). Besides, the inhibition was 85.7% (active) in assay [7] and 73.4% (active) in assay [8].

In the case of `CC1CCc2c(sc(NC(=O)c3cccs3)c2C(=O)O)C1` (configuration not stated), the inhibition in [1] is 33.8%; in assay [2], 60.6% (active); in [3], 11.8%; in assay [4], 54.1% (active).

For the molecule `C=C1C(=O)C23C(O)C1CCC2C12CCCC(C)(COC(C)=O)C1C(O)C3(O)OC2` (configuration not stated), the inhibition was 66.6% (active) in assay [1]; 58.3% (active) in [2]; 20.7% in assay [3]; 57.9% (active) in [4]; 71.9% (active) in assay [5]; 63.7% (active) in assay [6]. Further, the inhibition is 74.4% (active) in [7] and 82.5% (active) in assay [8].

For the molecule `CC(=O)N1CCCc2cc(S(=O)(=O)N3CCCC(C(=O)N4CCN(c5cccc(Cl)c5)CC4)C3)ccc21` (configuration not stated), the inhibition is 26.4% in assay [1]; 31.5% (active) in assay [2]; 7.87% in [3]; 35.6% (active) in assay [4]; 93% (active) in assay [9]; 70.2% in assay [10]. Moreover, the inhibition in [11] was 14.8%; in assay [12], 26.6%; in [13], 4.48%; in assay [14], 60.1% (active).

Take `Nc1nc(N)nc(-c2cc(O)ccc2O)n1`: the inhibition in assay [1] was 78.4% (active); in assay [2], 53.5% (active); in assay [3], 74.7% (active); in [4], 43.7% (active); in assay [5], 41.7% (active); in assay [6], 45.4% (active). The figures for the inhibition in assay [7] and in [8] were 65.9% (active) and 57.1% (active), respectively.

Turning to `C=C1C(=O)c2sccc2C(c2ccc(OC)c(OC)c2)C1COC(C)=O` (configuration not stated), the inhibition in assay [1] is 67.7% (active); in assay [2], 59% (active); in [3], 6.09%; in assay [4], 58.4% (active); in assay [5] it was 69.8% (active); in assay [6], 95.4% (active). In addition, the inhibition in [7] was 92.8% (active); in [8], 82.4% (active).

Take `CCCCC(=O)NC(c1ccc(Cl)cc1Cl)c1ccc2cccnc2c1O` (configuration not stated): the inhibition was 39.4% in assay [1]; 24.5% in assay [2]; 27.4% in [3]; 27.2% (active) in [4]; 64% (active) in [5]; 82% (active) in assay [6]. Moreover, the inhibition in [7] was 60.9% (active); in assay [8], 71.7% (active).

For `C[n+]1c(-c2ccccc2)cc2c(=Cc3ccccc3)c3ccccc3n21`, the inhibition in assay [1] is 39.3%; in assay [2], 70.3% (active); in [3], 27.9%; in assay [4], 63.3% (active); in [5], 54.9% (active); in assay [6] it was 98.1% (active). Moreover, the inhibition in [7] is 87.2% (active); in assay [8] it was 84.3% (active).

For `Cc1cc(OCc2nc(N)nc(N)c2-c2ccc(Cl)c(Cl)c2)ccc1[N+](=O)[O-]`, the inhibition in assay [1] was 52.2% (active); in assay [2] it was 30.6% (active); in [3], 71.3% (active); in assay [4] it was 30.1% (active); in assay [5] it was 70.7% (active); in assay [6], 69.5% (active). Besides, the inhibition in [7] was 63.5% (active); in assay [8] it was 42% (active).
